Common to all, as to assay: PBM; 200 nM protein, PBS
Details in all cases: dsDNA, one strand shown

For test [1], the target named is T1, SIX6 (Homo sapiens, UniProt O95475 114-200, L167I).
T1 sequence: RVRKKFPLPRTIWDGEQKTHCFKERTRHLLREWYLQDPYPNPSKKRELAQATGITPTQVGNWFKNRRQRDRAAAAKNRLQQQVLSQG

The target in test [2] is T2, SIX6 (Homo sapiens, UniProt O95475 114-200, L143V).
T2 sequence: T1 sequence with L30V, I54L

The target in test [3] is T3, SIX6 (Homo sapiens, UniProt O95475 114-200, H141N).
T3 sequence: T1 sequence with H28N, I54L

The target in test [4] is T4, SIX6 (Homo sapiens, UniProt O95475 114-200, T165P).
T4 sequence: T1 sequence with T52P, I54L

Test [5] concerns the target T5, SIX6 (Homo sapiens, UniProt O95475 114-200, L167M).
T5 sequence: T1 sequence with I54M

The target in test [6] is T6, SIX6 (Homo sapiens, UniProt O95475 114-200, L143M).
T6 sequence: T1 sequence with L30M, I54L

Test [7] has as its target T7, SIX6 (Homo sapiens, UniProt O95475 114-200, L143I).
T7 sequence: T1 sequence with L30I, I54L

In test [8] the target is T8, SIX6 (Homo sapiens, UniProt O95475 114-200, T165G).
T8 sequence: T1 sequence with T52G, I54L

Test [9] deals with T9, SIX6 (Homo sapiens, UniProt O95475 114-200, T139Q).
T9 sequence: T1 sequence with T26Q, I54L

The target of test [10] is T10, SIX6 (Homo sapiens, UniProt O95475 114-200, T165A).
T10 sequence: T1 sequence with T52A, I54L

The target of test [11] is T11, SIX6 (Homo sapiens, UniProt O95475 114-200, L167V).
T11 sequence: T1 sequence with I54V

For test [12], the target named is T12, SIX6 (Homo sapiens, UniProt O95475 114-200).
T12 sequence: T1 sequence with I54L

Test [13] has as its target T13, SIX6 (Homo sapiens, UniProt O95475 114-200, T165I).
T13 sequence: T1 sequence with T52I, I54L

Numbering of substitutions follows the chain as printed.

Consider ACTGATAC, for which the binding signal was 11.3 upbm affinity estimate (log intensity, higher = more binding, comparable within an allelic series) with SIX6 [1]; 10.3 upbm affinity estimate (log intensity, higher = more binding, comparable within an allelic series) in the test with SIX6 [2]; 11.3 upbm affinity estimate (log intensity, higher = more binding, comparable within an allelic series) in the test with SIX6 [3]; 9.79 upbm affinity estimate (log intensity, higher = more binding, comparable within an allelic series) in the test with SIX6 [4]; 10.5 upbm affinity estimate (log intensity, higher = more binding, comparable within an allelic series) with SIX6 [5]; 10.9 upbm affinity estimate (log intensity, higher = more binding, comparable within an allelic series) with SIX6 [6]. In addition, the binding signal in the test with SIX6 [7] is 10.4 upbm affinity estimate (log intensity, higher = more binding, comparable within an allelic series); with SIX6 [8], 11.3 upbm affinity estimate (log intensity, higher = more binding, comparable within an allelic series); with SIX6 [9] it was 11.3 upbm affinity estimate (log intensity, higher = more binding, comparable within an allelic series); with SIX6 [10], 11.2 upbm affinity estimate (log intensity, higher = more binding, comparable within an allelic series); with SIX6 [11], 10.9 upbm affinity estimate (log intensity, higher = more binding, comparable within an allelic series); with SIX6 [12] it was 11 upbm affinity estimate (log intensity, higher = more binding, comparable within an allelic series). Moreover, in the test with SIX6 [13], the binding signal was 11 upbm affinity estimate (log intensity, higher = more binding, comparable within an allelic series).
On to AGTGTATC, for which the binding signal is 11 upbm affinity estimate (log intensity, higher = more binding, comparable within an allelic series) with SIX6 [1]; 10.3 upbm affinity estimate (log intensity, higher = more binding, comparable within an allelic series) with SIX6 [2]; 11 upbm affinity estimate (log intensity, higher = more binding, comparable within an allelic series) with SIX6 [3]; 9.91 upbm affinity estimate (log intensity, higher = more binding, comparable within an allelic series) in the test with SIX6 [4]; 10.7 upbm affinity estimate (log intensity, higher = more binding, comparable within an allelic series) with SIX6 [5]; 11 upbm affinity estimate (log intensity, higher = more binding, comparable within an allelic series) with SIX6 [6]. For the same sequence, the binding signal with SIX6 [7] was 10.4 upbm affinity estimate (log intensity, higher = more binding, comparable within an allelic series); with SIX6 [8], 11.1 upbm affinity estimate (log intensity, higher = more binding, comparable within an allelic series); in the test with SIX6 [9], 11.3 upbm affinity estimate (log intensity, higher = more binding, comparable within an allelic series); in the test with SIX6 [10], 11 upbm affinity estimate (log intensity, higher = more binding, comparable within an allelic series); with SIX6 [11], 10.8 upbm affinity estimate (log intensity, higher = more binding, comparable within an allelic series); with SIX6 [12] it was 11 upbm affinity estimate (log intensity, higher = more binding, comparable within an allelic series). Also, the binding signal in the test with SIX6 [13] was 10.9 upbm affinity estimate (log intensity, higher = more binding, comparable within an allelic series).
Regarding TGATACCA, the binding signal was 11.3 upbm affinity estimate (log intensity, higher = more binding, comparable within an allelic series) with SIX6 [1]; 10.5 upbm affinity estimate (log intensity, higher = more binding, comparable within an allelic series) with SIX6 [2]; 11.3 upbm affinity estimate (log intensity, higher = more binding, comparable within an allelic series) in the test with SIX6 [3]; 9.8 upbm affinity estimate (log intensity, higher = more binding, comparable within an allelic series) with SIX6 [4]; 10.7 upbm affinity estimate (log intensity, higher = more binding, comparable within an allelic series) with SIX6 [5]; 11 upbm affinity estimate (log intensity, higher = more binding, comparable within an allelic series) with SIX6 [6]. The binding signal was 10.6 upbm affinity estimate (log intensity, higher = more binding, comparable within an allelic series) with SIX6 [7]; 11.5 upbm affinity estimate (log intensity, higher = more binding, comparable within an allelic series) with SIX6 [8]; 11.3 upbm affinity estimate (log intensity, higher = more binding, comparable within an allelic series) with SIX6 [9]; 11.4 upbm affinity estimate (log intensity, higher = more binding, comparable within an allelic series) with SIX6 [10]; 11.1 upbm affinity estimate (log intensity, higher = more binding, comparable within an allelic series) with SIX6 [11]; 11.2 upbm affinity estimate (log intensity, higher = more binding, comparable within an allelic series) in the test with SIX6 [12]. Besides, the binding signal in the test with SIX6 [13] was 11.1 upbm affinity estimate (log intensity, higher = more binding, comparable within an allelic series).
In the case of GGATATCC, the binding signal with SIX6 [1] is 11 upbm affinity estimate (log intensity, higher = more binding, comparable within an allelic series); with SIX6 [2], 10.2 upbm affinity estimate (log intensity, higher = more binding, comparable within an allelic series); in the test with SIX6 [3] it was 10.9 upbm affinity estimate (log intensity, higher = more binding, comparable within an allelic series); with SIX6 [4] it was 9.51 upbm affinity estimate (log intensity, higher = more binding, comparable within an allelic series); with SIX6 [5], 10.6 upbm affinity estimate (log intensity, higher = more binding, comparable within an allelic series); with SIX6 [6] it was 10.9 upbm affinity estimate (log intensity, higher = more binding, comparable within an allelic series). Also, the binding signal was 10.2 upbm affinity estimate (log intensity, higher = more binding, comparable within an allelic series) in the test with SIX6 [7]; 11 upbm affinity estimate (log intensity, higher = more binding, comparable within an allelic series) with SIX6 [8]; 11 upbm affinity estimate (log intensity, higher = more binding, comparable within an allelic series) with SIX6 [9]; 10.8 upbm affinity estimate (log intensity, higher = more binding, comparable within an allelic series) with SIX6 [10]; 10.9 upbm affinity estimate (log intensity, higher = more binding, comparable within an allelic series) with SIX6 [11]; 11 upbm affinity estimate (log intensity, higher = more binding, comparable within an allelic series) with SIX6 [12]. For the same sequence, the binding signal with SIX6 [13] was 10.9 upbm affinity estimate (log intensity, higher = more binding, comparable within an allelic series).
GCAAAGCC: the binding signal with SIX6 [1] is 8.97 upbm affinity estimate (log intensity, higher = more binding, comparable within an allelic series); with SIX6 [2], 8.93 upbm affinity estimate (log intensity, higher = more binding, comparable within an allelic series); in the test with SIX6 [3], 8.96 upbm affinity estimate (log intensity, higher = more binding, comparable within an allelic series); with SIX6 [4], 9 upbm affinity estimate (log intensity, higher = more binding, comparable within an allelic series); with SIX6 [5] it was 9.02 upbm affinity estimate (log intensity, higher = more binding, comparable within an allelic series); with SIX6 [6], 8.9 upbm affinity estimate (log intensity, higher = more binding, comparable within an allelic series). Also, the binding signal with SIX6 [7] was 8.91 upbm affinity estimate (log intensity, higher = more binding, comparable within an allelic series); with SIX6 [8] it was 8.9 upbm affinity estimate (log intensity, higher = more binding, comparable within an allelic series); in the test with SIX6 [9] it was 9 upbm affinity estimate (log intensity, higher = more binding, comparable within an allelic series); with SIX6 [10], 8.93 upbm affinity estimate (log intensity, higher = more binding, comparable within an allelic series); with SIX6 [11], 8.94 upbm affinity estimate (log intensity, higher = more binding, comparable within an allelic series); with SIX6 [12], 8.98 upbm affinity estimate (log intensity, higher = more binding, comparable within an allelic series). Besides, the binding signal in the test with SIX6 [13] was 8.92 upbm affinity estimate (log intensity, higher = more binding, comparable within an allelic series).
With ACCGCGCC, the binding signal in the test with SIX6 [1] was 8.84 upbm affinity estimate (log intensity, higher = more binding, comparable within an allelic series); with SIX6 [2] it was 8.82 upbm affinity estimate (log intensity, higher = more binding, comparable within an allelic series); with SIX6 [3], 8.81 upbm affinity estimate (log intensity, higher = more binding, comparable within an allelic series); with SIX6 [4], 8.88 upbm affinity estimate (log intensity, higher = more binding, comparable within an allelic series); with SIX6 [5], 8.85 upbm affinity estimate (log intensity, higher = more binding, comparable within an allelic series); in the test with SIX6 [6] it was 8.81 upbm affinity estimate (log intensity, higher = more binding, comparable within an allelic series). The binding signal with SIX6 [7] was 8.86 upbm affinity estimate (log intensity, higher = more binding, comparable within an allelic series); in the test with SIX6 [8], 8.91 upbm affinity estimate (log intensity, higher = more binding, comparable within an allelic series); with SIX6 [9] it was 8.95 upbm affinity estimate (log intensity, higher = more binding, comparable within an allelic series); in the test with SIX6 [10], 8.82 upbm affinity estimate (log intensity, higher = more binding, comparable within an allelic series); with SIX6 [11], 8.78 upbm affinity estimate (log intensity, higher = more binding, comparable within an allelic series); in the test with SIX6 [12], 8.78 upbm affinity estimate (log intensity, higher = more binding, comparable within an allelic series). Besides, the binding signal with SIX6 [13] is 8.84 upbm affinity estimate (log intensity, higher = more binding, comparable within an allelic series).

(Values after article PMC11006913.)
